FLuc modulator: qHTS profiling assay for firefly luciferase inhibitor/activator using purifed enzyme and Km concentrations of substrates (counterscreen for miR-21 project); 360,000 tested, 6.9% active; Luciferin 4-monooxygenase (Photinus pyralis), P08659; purified FLuc, Km substrates, luminescence inhibition; Potency, µM (highest dose often 57.5 µM), for inactives: at the top dose activity change, negative = inhibition, hits mostly inhibitors; AID 588342, 2011;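 note: plate controls were vehicle for no effect and reference inhibitor for full effect; nearly all actives have a fitted effect of over 55% in size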
Target sequence (P08659 whole entry, looked up): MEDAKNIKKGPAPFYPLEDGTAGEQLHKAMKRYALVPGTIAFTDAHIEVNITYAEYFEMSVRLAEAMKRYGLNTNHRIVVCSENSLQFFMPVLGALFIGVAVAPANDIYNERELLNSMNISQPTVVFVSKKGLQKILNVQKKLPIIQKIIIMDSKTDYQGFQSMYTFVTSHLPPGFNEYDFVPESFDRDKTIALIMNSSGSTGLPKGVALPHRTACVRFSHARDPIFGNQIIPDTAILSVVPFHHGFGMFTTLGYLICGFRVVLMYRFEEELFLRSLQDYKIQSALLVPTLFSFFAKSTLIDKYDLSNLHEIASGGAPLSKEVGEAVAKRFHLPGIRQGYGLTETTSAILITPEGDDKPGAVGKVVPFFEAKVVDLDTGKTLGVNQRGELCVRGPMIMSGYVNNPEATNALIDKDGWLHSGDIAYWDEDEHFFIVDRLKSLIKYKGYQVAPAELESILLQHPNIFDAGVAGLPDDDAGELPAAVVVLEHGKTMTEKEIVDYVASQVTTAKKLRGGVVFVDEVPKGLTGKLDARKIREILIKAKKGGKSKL
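Purified P. pyralis luciferase (10nM final) with 10uM D-luciferin and 10uM ATP (Km levels) in 50mM Tris acetate pH 7.5, 10mM Mg acetate, 0.01% Tween-20, 0.05% BSA; qHTS 6-point titration, ~60 µM downward; luminescence read.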
Luc counter: Counterscreen for Luciferase (Kinase-Glo TM) Inhibition; Luciferin 4-monooxygenase (Photuris pensylvanica), Q27757; Kinase-Glo luciferase, ATP luminescence, 8 min; Potency, µM (doses to about 38.3 µM), for the others: at the top dose activity change, negative = inhibition, most hits filed as inhibitors; 200,000 tested, 0.28% active; AID 1379, 2008; note: % is set by controls: 0 for no effect and ±100 for the full control effect; nearly all actives have a fitted effect of over 60% in size
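Inhibition of Kinase-Glo luciferase light generation was assessed at 10 uM ATP in pH 7.2 imidazole buffer, with luminescence measured after eight minutes at ambient temperature.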
SMN2 splice enh: qHTS Assay for Enhancers of SMN2 Splice Variant Expression | 210,000 tested, 2.8% active | Potency, µM (highest dose often 46.1 µM), for the others: top-dose activity change, positive = activation, most hits filed as activators | HEK293 SMN2-luciferase splicing reporter, luminescence, 30-36 h; note: % of control where 0% means no effect; nearly all actives have a fitted effect of over 55% in size
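HEK293 cells carry an SMN2 […]–luciferase reporter in which exon 7 inclusion puts luciferase in frame. Cells were plated 10-12 h before compound addition, then incubated 30-36 h at 37C. ONE-Glo luminescence was read; sodium butyrate at 4.5 mM final served as control.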
ELG1 genotoxic: qHTS screen for small molecules that induce genotoxicity in human embryonic kidney (HEK293T) cells expressing luciferase-tagged ELG1. HEK293T ELG1-luciferase reporter, luminescence, 16 h. Potency, µM (series often up to 46 µM), inactives show at the top dose activity change, positive = activation, usual class: activators. 330,000 tested, 1.3% active. AID 504466, 2011; note: % of control where 0% means no effect; nearly all actives have a fitted effect of over 60% in size
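Step 1: seed 2,000 HEK293T ELG1-luciferase cells per well. Step 2: add compound or DMSO, incubate 16 hr at 37 °C. Step 3: ONE-Glo, 30 min at room temperature, read luminescence.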
NPC1 promoter act: qHTS Assay for NPC1 Promoter Activators; 320,000 tested, 2.4% active; Huh7 NPC1 promoter luciferase reporter, 24 h; AID 485313, 2010; Potency, µM (highest dose often 9.22 µM), inactives show at the highest dose activation, actives largely listed as activators; note: % of control where 0% means no effect; nearly all actives have a fitted effect of over 60% in size
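Stably transfected Huh7 (NPC1 promoter→luciferase), 1500 cells/well in Opti-MEM + 10% FBS, 2 h settle, then compound 24 h at 37 °C. Luminescence after 10 min with Amplite reagent.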
Rab9 promoter act: qHTS Assay for Rab9 Promoter Activators. Huh7 Rab9 promoter-luciferase reporter, luminescence, 24 h. Potency, µM (top dose mostly 9.22 µM), inactives show at the highest dose activation, negative = inhibition, usual class: activators. 320,000 tested, 2.8% active; note: % of control where 0% means no effect; nearly all actives have a fitted effect of over 60% in size
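Steps: seed 1500 Huh7 Rab9-luc cells per well, rest 2 h at 37 °C; add compound in DMSO; incubate 24 h; add luciferase reagent, 10 min ambient; read luminescence.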
Starred values were filed as active, the others as inactive; ? = inconclusive; · = not tested or not shown; [ ] = remark or other dose. In the library only some 7.5% were active in any assay of this set; here they are far more common. Calls come from the whole dose curve; as a rule, active = well fitted curve in the direction sought with a large enough effect; inconclusive = small, poorly fitted or top-dose-only effect, or another doubt; inactive = no such curve, though single readings can be large; an effect the other way counts as inactive or inconclusive. Potency is the fitted concentration of half-maximal effect.

SMILES | FLuc modulator | Luc counter | SMN2 splice enh | ELG1 genotoxic | NPC1 promoter act | Rab9 promoter act
O=C(NNC(=S)Nc1ccc(Br)cc1)c1cccnc1 | ? | · | · | 8% | 1% | 9%
COc1cc(CN2CCc3nc(Nc4ccc5c(c4)OCCO5)ncc3C2)cc(OC)c1OC | 15µM* | · | · | · | · | ·
COc1ccc(C(=O)C2CCN(C(=S)NCCc3ccc(OC)c(OC)c3)CC2)cc1 | 19µM* | -4% | · | -4% | -9% | -20%
CCCCC(=O)Nc1ccc2c(c1)nc(CCNC(=O)c1ccco1)n2C | -12% | · | · | 11% | 4% | 19%
COc1cc2c(cc1OC)CN(C(=O)c1cc(S(=O)(=O)N3CCOCC3)c(Cl)cc1Cl)CC2 | 2% | · | · | -16% | -3% | -12%
COc1ccc(/C=N/Nc2ccccn2)cc1O | 6.7µM* | · | · | ? | ? | ?
CCc1ccc(Nc2n[n+](-c3ccccc3)c(/C=C/c3ccccc3)s2)cc1 | 12µM* | · | · | -7% | 1% | -2%
CCOC(=O)C1(CCOC)CCN(C(=O)c2ccc(CSC)o2)CC1 | 2% | · | · | 4% | 2% | -5%
O=C(NCc1cccs1)c1ccc(N2CCCCC2)nc1 | 21µM* | -9% | ? | · | · | ·
Cc1ccc(C(=O)Sc2cccccc2=O)cc1 | 3µM* | · | · | 6.5µM* | -39% | -52%
Cc1ccc(NC(=O)c2ccc(CSc3ccccn3)cc2)c(O)c1 | 24µM* | · | · | 0% | 12% | 11%
COc1cccc(-c2cc(C(=O)Nc3ccc4c(c3)OCCO4)c3ccccc3n2)c1 | ? | 2% | -7% | 0% | -3% | -2%
O=C1NC(=O)/C(=C\c2ccc(OCc3ccccc3)cc2)S1 | 19µM* | · | · | 11% | 4% | 16%
Cc1cnc(C(=O)Nc2cc(F)ccc2C)cn1 | -18% | -5% | -3% | 4% | 0% | 12%
CC(C)c1ccc(NC(=S)NNC(=O)c2cccnc2)cc1 | 11µM* | 2% | -16% | 9% | -3% | 15%
COc1ccc(NC(=O)CN(C)C(=O)c2ccc(NS(=O)(=O)c3cccc([N+](=O)[O-])c3)cc2)cc1 | 24µM* | · | · | -3% | 3% | -2%
CCOc1nc(-c2ccc(OC)cc2)ccc1-c1noc(-c2ccncc2)n1 | 3% | -2% | 14% | -1% | -4% | -6%
NS(=O)(=O)c1cccc(NC(=O)c2cc3ccccc3o2)c1 | 2.1µM* | -20% | · | 8% | ? | ?
Clc1ccc(CSc2ccc(-c3ccco3)nn2)cc1 | ? | -5% | ? | 15% | ? | ?
CCOC(=O)/C(C#N)=C\C=C1C=CN(C)C=C1 | 9.5µM* | -4% | 16µM* | ? | 2.5µM* | 3.5µM*
Cc1ccc(-c2ccc(/C=C/C(=O)c3ccccc3)o2)cc1 | ? | 0% | 14% | 1% | -1% | 3%
O=C(Nc1ccc(NC(=O)c2cccs2)cc1)c1cccc(Br)c1 | -1% | · | -2% | · | · | ·
O=C1/C(=C/c2ccccc2)Nc2ccccc21 | 4.3µM* | -8% | -24% | -1% | -3% | 2%
CN1c2ccccc2Oc2nnc(N3CCN(Cc4ccccc4)CC3)cc21 | 19µM* | 0% | · | 4% | 23% | ?
CCOC(=O)c1c(C)nc2c3ccccc3ccn12 | 3.8µM* | -14% | 13µM* | 4.1µM* | 18% | 2.2µM*
SMILES | FLuc modulator | Luc counter | SMN2 splice enh | ELG1 genotoxic | NPC1 promoter act | Rab9 promoter act
O=C(Nc1cccc(C(=O)N2CCN(c3cccc(Cl)c3)CC2)c1)c1nsc2ccccc12 | 2.7µM* | · | · | · | · | ·
CSc1nc2ccc(NC(=O)CSc3nnc(N)s3)cc2s1 | 21µM* | -3% | 9% | ? | 9% | 15%
Cc1cccc(N/N=C/c2ccccc2O)c1 | 6µM* | -2% | 11µM* | ? | ? | 4µM*
CCN(C(=O)CN1C(=O)S/C(=C\c2cccc(OC)c2)C1=O)C1CCS(=O)(=O)C1 (stereo unspecified) | ? | · | · | 4% | -16% | 2%
CCN1C(=O)N/C(=C/c2cc(C)n(Cc3ccccc3)c2C)C1=O | 3.4µM* | -1% | 30% | 18% | ? | ?
COc1cccc(C(=O)Nc2cccc(OC(C)=O)c2)c1 | ? | -27% | 11µM* | 6% | ? | ?
COc1cc(/C=N/Nc2ccccc2)ccc1OC(=O)c1cccs1 | 21µM* | -4% | ? | ? | 5% | 15%
O=C(CN1C(=O)NC2(CCCCCCC2)C1=O)Nc1cccc(Br)c1 | · | · | · | -2% | · | ·
C[C@H](Cc1ccccc1)Nc1ncnc2c1ncn2[C@@H]1O[C@H](CO)[C@H](O)[C@H]1O | · | -3% | 5% | · | · | ·
CCCC(=O)Nc1ccc(C(=O)COC(=O)C2=COCCO2)cc1 | ? | · | · | 4% | 1% | 22%
CS(=O)(=O)Nc1ccc(C(=O)Nc2ccc3c(c2)OCCO3)cc1 | 19µM* | 6% | ? | ? | ? | ?
COc1ccc(C(=O)NC(C(=O)N2CCc3ccccc32)C(C)C)cc1 (stereo unspecified) | 1% | -1% | · | 14% | 2% | 0%
Cc1ccc(C)c(OCc2nc3ccccc3[nH]2)c1 | 15µM* | -5% | ? | 16% | ? | ?
CC1S/C(=N/N=C/c2cccs2)NC1=O (stereo unspecified) | ? | · | · | 14% | 0% | 2%
COc1ccc(-c2ccc(SCC(=O)N3CCCC3)nn2)cc1OC | ? | -3% | 8% | -1% | 4% | -3%
O=c1[nH]ncc(N/N=C\c2ccc(O)cc2O)c1Cl | ? | -8% | 23% | ? | 0% | -1%
C(=N\c1nc2ccccc2n1CCN1CCCCC1)/c1ccc2c(c1)OCO2 | -11% | -4% | -6% | 2% | 10% | -1%
CCC(C)(C)NC(=O)c1ccc(S(=O)(=O)N2CCCCCC2)cc1 | 1% | 0% | 4% | -3% | 0% | -7%
O=C(/C=C\c1ccccc1[N+](=O)[O-])Nc1ccccc1 | 11µM* | -5% | 18µM* | ? | ? | 2µM*
O=C(Cn1ncc2c3ccccc3n(Cc3ccccc3)c2c1=O)NCCc1ccc(Cl)cc1 | -1% | · | 8% | · | · | ·
CCCCOC(=O)Sc1nc2ccccc2o1 | 15µM* | 1% | 13% | -7% | -2% | -11%
